From PubChem
Compounds with a hit are over-represented: about 2.3% of the library has one in this group of screens.
Mcl-1 Bim block: inhibitors of Bim-Mcl-1 interaction, human. Q07820. Bead-based flow cytometry, Bim peptide-Mcl-1 binding. inhibition, % at 10 µM. 190,000 tested, 0.1% active; in the data active = inhibition above about 40%;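 note: 0% = no compound tracer wells and 100% = peptide blocker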
Mcl1-Noxa inh: Mcl-1/Noxa interaction inhibition | Q07820 | TR-FRET Mcl-1/Noxa peptide binding, 2 h | inhibition, % at 21.7 µM | 220,000 tested, 1.5% active | AID 1022;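 active = compounds that cut the protein-peptide binding signal by more than 50% relative to plate controls in a single-dose test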;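 note: His-tagged Mcl-1 with rhodamine Noxa BH3 peptide and terbium anti-His antibody; 0% = Mcl-1 plus Noxa peptide wells and 100% = peptide-only wells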
Bcl-xL primary: Bcl-xL (human) inhibition; GST-Bcl-xL / FITC-Bim BH3 peptide fluorescence polarization; inhibition, % at 10.9 µM; 320,000 tested, 0.7% active;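 active = inhibition above the mean of all tested compounds plus 3 SD, cutoff set per campaign, cut at about 30% in these data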;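 note: 0% = DMSO wells and 100% = unlabeled Bim-BH3 peptide competitor; inhibitors lower millipolarization by displacing the labeled peptide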
Target sequence (Q07817 whole entry, looked up): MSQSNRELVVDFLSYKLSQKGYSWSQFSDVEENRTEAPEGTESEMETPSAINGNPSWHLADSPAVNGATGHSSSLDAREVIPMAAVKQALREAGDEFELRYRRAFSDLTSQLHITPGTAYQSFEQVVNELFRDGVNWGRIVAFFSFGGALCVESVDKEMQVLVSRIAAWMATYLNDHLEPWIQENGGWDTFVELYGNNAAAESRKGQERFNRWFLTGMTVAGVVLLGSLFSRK
GLD-1 RNA inh: GLD-1-TGE RNA interaction inhibition (C. elegans); Q17339; purified GLD-1 + fluorescein TGE RNA, fluorescence polarization; inhibition, % at 5.96 µM; 320,000 tested, 0.44% active;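 active = percent inhibition above a per-plate cutoff, the plate mean of test compounds plus 3 SD, cut at about 30% in these data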;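 note: 0% = DMSO wells with GLD-1 and probe and 100% = wells lacking GLD-1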
Mcl1 Bid PPI: disrupts binding of human Mcl-1 to Bid peptide; AID 1021; inhibition, % at 21.7 µM; Q07820; 220,000 tested, 0.97% active; TR-FRET Mcl-1/Bid-Dy647 peptide binding, 1536-well;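 active = compounds that cut the binding signal by more than half at the single screening dose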;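 note: His-tagged Mcl-1 with europium anti-His antibody binding Bid BH3 peptide; 0% = Mcl-1 plus peptide wells and 100% = peptide-only wells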
MCL1 BIM primary: inhibitors of human MCL1 binding to BIM-BH3 peptide; 320,000 tested, 0.68% active; inhibition, % at 10.9 µM; Q07820; AID 2057; GST-MCL1 / FITC-Bim-BH3 fluorescence polarization;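 active = inhibition above the mean inhibition of all tested compounds plus 3 SD, set per campaign, cut at about 40% in these data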;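 note: 0% = DMSO wells and 100% = unlabeled Bim-BH3 peptide control; higher means more loss of mP so more displacement of Bim peptide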
Bcl-xL conf: Bcl-xL (human) inhibition, MCL1 counter-screen confirmation | shares compounds with MCL1 BIM primary | GST-Bcl-xL / FITC-Bim BH3 peptide FP binding | inhibition, % at 10.9 µM | 1,700 tested, 54% active | AID 2166;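 active = inhibition above a cutoff equal to the mean inhibition of all tested compounds plus 3 SD, cut at about 30% in these data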;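 note: 0% = DMSO wells and 100% = unlabeled Bim BH3 control peptide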
MCL1 BIM confirm: confirmation of human MCL1 and BIM-BH3 interaction inhibitors; inhibition, % at 10.9 µM; shares compounds with MCL1 BIM primary; GST-MCL1 / FITC-Bim-BH3 fluorescence polarization; 1,700 tested, 61% active;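 active = inhibition above the average of all tested compounds plus 3 SD, cut at about 40% in these data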;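 note: 0% = DMSO wells and 100% = unlabeled Bim-BH3 control peptide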
* marks the source's active call; other numbers are inactive results; · = no result given; ! = a repeat was not active.

SMILES	Mcl-1 Bim block	Mcl1-Noxa inh	Bcl-xL primary	GLD-1 RNA inh	Mcl1 Bid PPI	MCL1 BIM primary	Bcl-xL conf	MCL1 BIM confirm
Cc1noc(C)c1CC(=O)N1CCCC(N2CCN(c3ccccc3F)CC2)C1 (configuration not stated)	·	·	3.2	0.6	·	-1.5	·	·
CC1CCCC(NC(=O)COC(=O)c2cn(C)c3ccccc23)C1C (configuration not stated)	·	·	-2.5	-3.6	·	-1.5	·	·
O=c1[nH]c(=O)n(Cc2ccc(F)cc2)c(O)c1C=Nc1ccc(Cl)cc1	-2.0	21.2	-5.4	-3.9	3.2	-3.1	·	·
COC/C=C1\CN2C3C[C@@H]1[C@H]1COC4=Nc5cc(OC)c(OC)c(OC)c5[C@@]43C[C@@H]12	·	·	1.1	4.9	·	3.2	·	·
O=C1C(Cl)=CC(=Nc2ccc(O)cc2)C=C1Cl	·	·	29.4	0.9	·	43.6*	40.4*	59.9*
COc1ccc(C)cc1NC1=NC(C)(C)CS1	3.0	-10.9	3.7	-3.7	-36.9	0.8	·	·
Cc1cc(N=Nc2ccccc2C)ccc1N	·	·	1.2	3.4	·	-3.3	·	·
O=C1NC(=O)N(c2ccccc2F)C(=O)/C1=C/c1ccc(Sc2nc3ccccc3[nH]2)o1	12.0	66.2*	54.2*	0.9	30.5	58.6*	40.6*	66.2*
O=C1NC(=O)N(c2ccc3c(c2)OCO3)C(=O)/C1=C\c1ccc(-c2ccccc2C(=O)O)o1	·	45.3	-19.1	-9.3	-19.9	-26.4	·	·
O=C(O)c1cccc2c1NC(C(=O)O)C1CC(Sc3ccccc3[N+](=O)[O-])C(Cl)C21 (configuration not stated)	0.0	94.0*	61.8*	14.2	0.6	99.6*	49.9*	106.2*
O=C1NC(=O)N(Cc2ccc(F)cc2)C(=O)/C1=C\c1ccc([N+](=O)[O-])s1	·	93.0*	21.7	-8.4	30.6	40.4*	16.8	43.6*
Cc1cc(/C=C2\C(=O)NC(=O)N(Cc3ccccc3)C2=O)c(C)n1C1CC1	4.0	-16.8	-2.4	0.0	-47.2	66.9*	18.7	16.9
Cc1cnc(-n2c(=S)[nH]c3ccccc3c2=O)s1	·	·	5.4	-2.3	·	0.1	·	·
NC(Cc1cc(O)c(O)cc1O)C(=O)O (configuration not stated)	·	·	66.8*	13.5	·	95.4*	54.6*	96.1*
Nc1cccc(N=Cc2c(O)n(Cc3ccc(F)cc3)c(=O)[nH]c2=O)c1	-2.0	9.2	66.4*	-63.5	-27.1	83.8*	15.7	1.6
COC(=O)C1=C(c2cc3ccccc3s2)C[C@@H]2CC[C@H]1N2C(=O)NCc1ccco1	·	·	0.1	1.7	·	4.0	·	·
COc1ccc(N2C(=O)NC(=O)/C(=C\c3ccc([N+](=O)[O-])s3)C2=O)cc1	1.0	50.9*	21.1	-4.0	-14.8	41.0*	43.8*	54.6*
CC[N+](CC)(CC)CC	·	-7.6	10.6	3.4	-49.2	49.7*	13.5	1.8
O=P(O)(O)Oc1ccccc1P(=O)(c1ccccc1)c1ccccc1	·	·	4.9	-0.1	·	8.7	·	·
O=C1NC(=O)N(c2cccc(Cl)c2)C(=O)/C1=C\c1ccc(Sc2nc3ccccc3[nH]2)o1	-1.0	52.3*	91.0*	20.2	-5.6	180.5*	25.4	41.1*
Oc1c(Cl)c(Cl)c(Cl)c(Cl)c1Cl	·	·	2.2	2.5	·	52.7*	10.8	38.1
COc1ccccc1N1CCN(CCc2ccccc2)CC1	·	·	3.0	0.7	·	-0.2	·	·
CN1CCC2(CC1)C(C#N)=C(N)NC(S)=C2C#N	-5.0	44.0	42.1*	-78.0	-42.4	118.3*!	89.9*	103.6*
COC(=O)C1=C(c2cc3ccccc3s2)C[C@@H]2CC[C@H]1N2C(=O)NCCNC(C)=O	·	·	6.1	-0.9	·	1.4	·	·
